Reference: ChEMBL document CHEMBL2218924, “A broad activity screen in support of a chemogenomic map for kinase signalling research and drug discovery” (Biochem J, 2013)

Assays:
[1] = biological target: Tyrosine-protein kinase SYK (Homo sapiens) (UniProt P43405); conditions: at 10 µM
[2] = biological target: T1, Mitogen-activated protein kinase kinase kinase 7 (Homo sapiens) (UniProt O43318); conditions: at 1 µM
T1 sequence (whole entry): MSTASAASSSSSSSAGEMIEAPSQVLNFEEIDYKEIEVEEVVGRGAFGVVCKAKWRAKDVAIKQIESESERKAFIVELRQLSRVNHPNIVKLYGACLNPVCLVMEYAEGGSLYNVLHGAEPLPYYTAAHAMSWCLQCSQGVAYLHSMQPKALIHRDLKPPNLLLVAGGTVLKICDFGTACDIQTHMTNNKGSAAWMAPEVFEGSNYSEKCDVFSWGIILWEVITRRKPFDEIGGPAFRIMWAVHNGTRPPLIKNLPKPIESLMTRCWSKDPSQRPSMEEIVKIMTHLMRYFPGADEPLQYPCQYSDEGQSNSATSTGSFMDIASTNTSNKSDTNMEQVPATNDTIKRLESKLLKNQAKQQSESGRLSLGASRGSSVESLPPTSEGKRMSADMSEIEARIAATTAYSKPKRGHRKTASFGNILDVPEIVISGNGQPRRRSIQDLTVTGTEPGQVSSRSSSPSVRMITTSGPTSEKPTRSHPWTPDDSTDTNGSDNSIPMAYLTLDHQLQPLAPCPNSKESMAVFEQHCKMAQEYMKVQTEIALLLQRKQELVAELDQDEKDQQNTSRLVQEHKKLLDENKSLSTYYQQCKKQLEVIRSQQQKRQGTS

[3] = biological target: T1, Mitogen-activated protein kinase kinase kinase 7 (Homo sapiens); conditions: at 10 µM
[4] = biological target: T2, Serine/threonine-protein kinase TAO1 (Homo sapiens) (UniProt Q7L7X3); conditions: at 1 µM
T2 sequence (whole entry): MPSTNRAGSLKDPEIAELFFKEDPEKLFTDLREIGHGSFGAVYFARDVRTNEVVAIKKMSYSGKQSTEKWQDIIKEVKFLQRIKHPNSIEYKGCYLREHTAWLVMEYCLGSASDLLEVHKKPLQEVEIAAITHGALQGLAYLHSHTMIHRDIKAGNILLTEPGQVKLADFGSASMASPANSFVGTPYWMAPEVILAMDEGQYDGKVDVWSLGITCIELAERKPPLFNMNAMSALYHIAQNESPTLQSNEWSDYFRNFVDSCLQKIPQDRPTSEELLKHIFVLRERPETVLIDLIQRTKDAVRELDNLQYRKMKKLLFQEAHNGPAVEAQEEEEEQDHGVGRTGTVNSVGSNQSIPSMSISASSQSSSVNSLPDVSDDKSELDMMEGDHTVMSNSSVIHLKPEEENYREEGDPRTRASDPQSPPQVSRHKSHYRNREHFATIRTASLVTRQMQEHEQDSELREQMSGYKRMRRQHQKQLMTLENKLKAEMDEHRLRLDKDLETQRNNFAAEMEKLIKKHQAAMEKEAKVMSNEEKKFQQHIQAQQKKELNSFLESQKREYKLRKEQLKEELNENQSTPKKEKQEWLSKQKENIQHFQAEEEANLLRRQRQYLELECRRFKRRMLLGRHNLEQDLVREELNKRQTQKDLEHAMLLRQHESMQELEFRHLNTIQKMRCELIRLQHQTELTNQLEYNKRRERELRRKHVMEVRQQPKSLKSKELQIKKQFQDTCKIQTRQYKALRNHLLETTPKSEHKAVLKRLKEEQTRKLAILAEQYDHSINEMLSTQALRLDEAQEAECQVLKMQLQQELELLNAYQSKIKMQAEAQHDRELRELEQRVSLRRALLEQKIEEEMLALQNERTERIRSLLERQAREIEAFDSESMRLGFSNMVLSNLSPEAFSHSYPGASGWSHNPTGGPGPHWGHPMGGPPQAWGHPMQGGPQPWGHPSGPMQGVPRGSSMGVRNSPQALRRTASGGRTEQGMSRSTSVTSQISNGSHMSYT

[5] = biological target: T2, Serine/threonine-protein kinase TAO1 (Homo sapiens); conditions: at 10 µM
[6] = biological target: T3, Serine/threonine-protein kinase TAO2 (Homo sapiens) (UniProt Q9UL54); conditions: at 1 µM
T3 sequence (whole entry): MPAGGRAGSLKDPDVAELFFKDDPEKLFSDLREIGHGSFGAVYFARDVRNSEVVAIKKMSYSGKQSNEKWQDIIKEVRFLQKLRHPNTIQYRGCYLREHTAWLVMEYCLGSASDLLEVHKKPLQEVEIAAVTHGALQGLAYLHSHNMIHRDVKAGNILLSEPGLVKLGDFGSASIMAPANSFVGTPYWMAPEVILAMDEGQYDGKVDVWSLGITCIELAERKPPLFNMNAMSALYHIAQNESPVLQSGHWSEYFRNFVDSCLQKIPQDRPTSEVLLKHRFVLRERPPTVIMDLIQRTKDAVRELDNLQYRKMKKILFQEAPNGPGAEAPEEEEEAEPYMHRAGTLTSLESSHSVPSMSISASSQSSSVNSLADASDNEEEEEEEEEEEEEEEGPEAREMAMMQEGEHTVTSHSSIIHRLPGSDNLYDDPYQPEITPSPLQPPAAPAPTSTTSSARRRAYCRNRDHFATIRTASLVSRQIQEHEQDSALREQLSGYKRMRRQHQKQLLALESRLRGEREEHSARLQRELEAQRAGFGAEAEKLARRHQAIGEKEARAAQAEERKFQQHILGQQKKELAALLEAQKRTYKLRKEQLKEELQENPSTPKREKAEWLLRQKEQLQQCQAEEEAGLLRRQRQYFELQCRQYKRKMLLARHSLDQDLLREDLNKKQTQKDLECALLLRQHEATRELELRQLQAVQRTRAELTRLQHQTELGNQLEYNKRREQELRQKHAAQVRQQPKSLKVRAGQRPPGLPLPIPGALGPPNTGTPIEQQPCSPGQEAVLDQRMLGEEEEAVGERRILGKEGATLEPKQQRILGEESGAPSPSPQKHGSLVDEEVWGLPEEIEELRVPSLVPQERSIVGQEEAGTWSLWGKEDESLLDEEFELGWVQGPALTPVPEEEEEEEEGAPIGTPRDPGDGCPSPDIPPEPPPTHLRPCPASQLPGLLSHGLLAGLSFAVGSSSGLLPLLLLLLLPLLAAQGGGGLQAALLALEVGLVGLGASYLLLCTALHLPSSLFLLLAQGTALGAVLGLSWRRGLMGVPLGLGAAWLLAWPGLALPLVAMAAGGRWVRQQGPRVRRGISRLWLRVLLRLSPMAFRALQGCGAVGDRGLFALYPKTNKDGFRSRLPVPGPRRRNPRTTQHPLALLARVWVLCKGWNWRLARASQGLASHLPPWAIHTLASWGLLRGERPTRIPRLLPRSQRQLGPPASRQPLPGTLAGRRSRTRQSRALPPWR

[7] = biological target: T3, Serine/threonine-protein kinase TAO2 (Homo sapiens); conditions: at 10 µM
[8] = biological target: T4, Serine/threonine-protein kinase TAO3 (Homo sapiens) (UniProt Q9H2K8); conditions: at 1 µM
T4 sequence (whole entry): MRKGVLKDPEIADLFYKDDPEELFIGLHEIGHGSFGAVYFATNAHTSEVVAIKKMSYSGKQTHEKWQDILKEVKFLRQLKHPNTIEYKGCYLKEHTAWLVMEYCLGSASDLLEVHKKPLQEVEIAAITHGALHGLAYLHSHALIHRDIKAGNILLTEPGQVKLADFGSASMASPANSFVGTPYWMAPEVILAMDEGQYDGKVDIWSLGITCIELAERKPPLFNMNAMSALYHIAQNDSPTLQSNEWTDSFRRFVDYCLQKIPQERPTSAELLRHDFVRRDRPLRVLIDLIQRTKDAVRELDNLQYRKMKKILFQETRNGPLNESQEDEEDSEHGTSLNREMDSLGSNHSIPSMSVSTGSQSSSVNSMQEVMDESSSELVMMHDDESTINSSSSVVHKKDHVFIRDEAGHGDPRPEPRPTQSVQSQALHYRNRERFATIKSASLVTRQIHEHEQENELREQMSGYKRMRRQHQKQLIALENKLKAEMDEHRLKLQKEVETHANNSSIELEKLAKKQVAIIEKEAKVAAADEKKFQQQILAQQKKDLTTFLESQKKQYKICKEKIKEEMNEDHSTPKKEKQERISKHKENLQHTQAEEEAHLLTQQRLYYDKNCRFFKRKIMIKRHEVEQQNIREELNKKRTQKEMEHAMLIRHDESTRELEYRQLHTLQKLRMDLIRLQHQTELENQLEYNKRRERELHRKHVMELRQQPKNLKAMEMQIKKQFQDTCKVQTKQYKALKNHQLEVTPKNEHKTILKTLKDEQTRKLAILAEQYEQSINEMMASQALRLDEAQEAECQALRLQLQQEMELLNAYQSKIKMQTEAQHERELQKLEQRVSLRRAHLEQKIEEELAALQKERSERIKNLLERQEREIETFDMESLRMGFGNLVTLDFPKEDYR

[9] = biological target: T4, Serine/threonine-protein kinase TAO3 (Homo sapiens); conditions: at 10 µM
[10] = biological target: T5, Serine/threonine-protein kinase TBK1 (Homo sapiens) (UniProt Q9UHD2); conditions: at 1 µM
T5 sequence (whole entry): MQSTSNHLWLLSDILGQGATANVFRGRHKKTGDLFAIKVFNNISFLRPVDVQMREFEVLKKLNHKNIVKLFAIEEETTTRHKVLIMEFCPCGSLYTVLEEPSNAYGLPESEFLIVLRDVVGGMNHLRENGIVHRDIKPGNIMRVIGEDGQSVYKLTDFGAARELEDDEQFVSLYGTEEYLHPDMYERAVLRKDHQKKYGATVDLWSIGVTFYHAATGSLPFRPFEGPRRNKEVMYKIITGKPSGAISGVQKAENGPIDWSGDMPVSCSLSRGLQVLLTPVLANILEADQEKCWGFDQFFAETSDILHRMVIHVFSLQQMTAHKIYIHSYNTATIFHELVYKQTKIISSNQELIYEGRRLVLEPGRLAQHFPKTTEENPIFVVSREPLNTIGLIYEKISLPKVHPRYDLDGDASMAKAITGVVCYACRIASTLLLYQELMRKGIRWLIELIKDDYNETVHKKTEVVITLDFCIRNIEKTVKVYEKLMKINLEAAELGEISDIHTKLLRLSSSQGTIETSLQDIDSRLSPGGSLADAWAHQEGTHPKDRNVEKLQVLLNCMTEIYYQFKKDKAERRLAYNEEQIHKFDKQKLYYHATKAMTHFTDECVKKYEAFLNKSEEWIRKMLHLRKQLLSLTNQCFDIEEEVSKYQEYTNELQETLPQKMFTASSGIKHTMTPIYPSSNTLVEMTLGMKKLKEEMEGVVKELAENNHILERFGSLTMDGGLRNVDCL

CO[C@H]1[C@@H](OC)C[C@H](C)[C@@H](OC)C2=CC(=O)C=C(NC(=O)/C(C)=C/C=C/[C@H](OC)[C@@H](OC(N)=O)/C(C)=C/[C@@H]1C)C2=O
residual activity [1]: 87% | residual activity [2]: 96% | residual activity [3]: 94% | residual activity [4]: 98% | residual activity [5]: 89% | residual activity [6]: 99% | residual activity [7]: 93% | residual activity [8]: 107% | residual activity [9]: 95% | residual activity [10]: 77%
